# Laboratory results taken from the supplement of paper PMC6555819.
# Columns and labels:
# Assay in all cases: PBM binding z-score (relative to random genomic background probes); higher = stronger binding; sequences stand for … in GC…GCGATTGACAGCGTAGAATGAAGG
# [1] = tested on: FXR:RXRa (NR concentration 270 nM, RXRa partner concentration 90 nM)
# Summary of the method: (§1)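 Binding z-scores were set against random background probes. The data came from custom Agilent 4×180K protein-binding microarrays carrying double-stranded probes with 34-nt variable regions, incubated 1 h with ligand-free nuclear receptor dimers. Partner-specific antibodies detected binding, and scanned fluorescence was regression-normalized.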
# [2] = tested on: LXRa:RXRa (NR concentration 270 nM, RXRa partner concentration 90 nM)
# Summary of the method: as §1
# [3] = tested on: LXRa homodimer (NR concentration 270 nM)
# Summary of the method: as §1
# [4] = tested on: LXRb:RXRa (NR concentration 270 nM, RXRa partner concentration 90 nM)
# Summary of the method: as §1
# [5] = tested on: LXRb homodimer (NR concentration 270 nM)
# Summary of the method: as §1
# [6] = tested on: PPARa:RXRa (NR concentration 270 nM, RXRa partner concentration 90 nM)
# Summary of the method: as §1
# [7] = tested on: PPARg:RXRa (NR concentration 180 nM, RXRa partner concentration 90 nM)
# Summary of the method: as §1
# [8] = tested on: PPARg:RXRa 270nM:90nM, anti-RXR (NR concentration 270 nM, RXRa partner concentration 90 nM)
# Summary of the method: as §1
# [9] = tested on: PPARg:RXRa 30nM:10nM, anti-RXR (NR concentration 30 nM, RXRa partner concentration 10 nM)
# Summary of the method: as §1
# [10] = tested on: PPARg:RXRa 90nM:30nM, anti-RXR (NR concentration 90 nM, RXRa partner concentration 30 nM)
# Summary of the method: as §1
# [11] = tested on: PPARg:RXRa DBDmut IVT, anti-RXR (DBD mutation: RXRa K156A/R161A, NR concentration 270 nM, RXRa partner concentration 90 nM)
# Summary of the method: as §1
# [12] = tested on: PPARg:RXRa IVT, anti-PPARg (NR concentration 270 nM, RXRa partner concentration 90 nM)
# Summary of the method: as §1
# [13] = tested on: PPARg DBDmut:RXRa IVT, anti-PPARg (DBD mutation: PPARg1 K132A/R137A, NR concentration 270 nM, RXRa partner concentration 90 nM)
# Summary of the method: as §1
# [14] = tested on: PPARg DBDmut IVT, anti-PPARg (DBD mutation: PPARg1 K132A/R137A, NR concentration 270 nM)
# Summary of the method: as §1
# [15] = tested on: PPARg homodimer (NR concentration 180 nM)
# Summary of the method: as §1
# [16] = tested on: PXR:RXRa (NR concentration 270 nM, RXRa partner concentration 90 nM)
# Summary of the method: as §1
# [17] = tested on: PXR homodimer (NR concentration 270 nM)
# Summary of the method: as §1
# [18] = tested on: RARa:RXR (NR concentration 270 nM, RXRa partner concentration 90 nM)
# Summary of the method: as §1
# [19] = tested on: RARa homodimer (NR concentration 270 nM)
# Summary of the method: as §1
# [20] = tested on: RARb:RXRa (NR concentration 270 nM, RXRa partner concentration 90 nM)
# Summary of the method: as §1
Sequence,PBM binding z-score [1],PBM binding z-score [2],PBM binding z-score [3],PBM binding z-score [4],PBM binding z-score [5],PBM binding z-score [6],PBM binding z-score [7],PBM binding z-score [8],PBM binding z-score [9],PBM binding z-score [10],PBM binding z-score [11],PBM binding z-score [12],PBM binding z-score [13],PBM binding z-score [14],PBM binding z-score [15],PBM binding z-score [16],PBM binding z-score [17],PBM binding z-score [18],PBM binding z-score [19],PBM binding z-score [20]
CCTTACGGGTCACTCCAGGATATAGCATCGGAGT,4.88,5.8,0.346,2.94,0.014,4.08,3.39,3.49,1.08,2.48,2.53,2.97,0.582,-0.0388,1.51,3.13,0.912,2.84,0.759,3.4
GCTAGCAGGCCATTTGGGTCGCTCAATGACGGGC,-0.655,-0.842,-0.846,-1.04,-1.24,-0.407,-0.08,-0.417,-0.944,-0.61,0.479,0.26,-1.18,-1.25,-1.01,-0.81,-0.85,-0.542,-1.69,-0.0207
CGAACGAGGGCATGAATTGATAGCAAATGCCGAT,-0.0699,-0.102,-0.436,-0.0113,-0.655,0.924,0.992,0.623,0.00744,0.388,2.65,1.53,0.103,-0.47,0.00872,0.118,-0.261,0.259,-0.227,1.72
ATATGTAAGTTATCGGGTCATTCAGTTTGCGCAT,2.13,2.33,1.43,2.61,1.02,2.93,1.83,2.22,0.702,1.72,2.89,3.27,1.57,1.8,1.64,3.39,6.97,2.93,1.29,2.05
AGTCAAAGTTCTGGACGAGGTAACGTAAAGCACG,-0.243,-0.501,-0.429,-0.322,-0.689,0.00286,0.557,0.0282,-0.285,0.00624,-0.983,0.272,0.288,0.0438,-0.146,-0.238,-0.479,0.0945,0.0553,0.168
TTACCAAGGTGAAAGGGCGTTGATGCACGCCTTG,1.12,0.702,-0.488,0.742,-0.657,3.48,5.55,5.63,4.32,5.82,1.85,3.87,0.557,0.204,0.404,1.14,-0.361,1.94,-0.167,1.88
GAGACTGGGGCATCAGCAGGTTACCATAACTTAA,0.0727,0.0866,-0.0013,1.28,0.0718,1.73,1.71,1.63,0.0526,0.657,4.76,4.68,0.663,0.792,0.579,0.391,0.295,0.706,-0.0469,1.09
GCTCGGAGGACAAGGTCAGAGGTTTGTCCGTAGA,1.77,1.52,-0.501,1.28,-0.78,2.39,1.75,2.59,0.214,2.08,-0.0469,1.09,-1.25,-0.886,0.801,1.78,-0.0547,2.19,-0.638,3.47
GGAACGAGGGCAAAGCTGATAGCATCTGTCGACG,0.392,0.366,-0.605,-0.126,-0.711,1.68,1.5,1.78,0.251,1.17,4.19,2.81,0.774,-0.247,0.0511,0.048,-0.0388,0.0386,-0.822,1.99
TCATATAGGTAATACAGGTGAAAGTAGGCATCTA,0.885,1.45,0.55,1.22,0.295,2.15,2.26,2.62,3.8,3.24,3.97,3.61,1.94,1.73,1.39,0.952,0.772,1.07,1.69,0.613
ACAGACAGGTGTGTGAAGGTAACTCAGCTGGACG,0.0191,-0.00303,-0.46,-0.618,-0.921,-0.347,0.522,-0.0357,-0.212,-0.375,-0.215,-0.0763,-0.159,-0.168,-0.299,-0.399,-0.457,-0.395,-0.0972,-0.265
CCTACTGGGCCACGAGAGGTCATTGATTCAGTGA,3.4,4.47,4.55,3.57,0.302,4.09,4.45,4.16,1.68,3.1,6.03,5.58,-0.253,-0.977,3.46,5.52,2.52,5.15,1.39,3.27
CAAACTAGGTCACCAAAGGTCAAAGTCGAATGAC,7.53,8.61,8.25,7.82,3.21,6.74,10.1,8.27,6.41,8.55,8.22,9.1,3.38,2.17,3.38,6.88,2.28,7.52,3.8,5.85
TTACCAAGGTGAAAGGTGGTTGATGCACGCCTTG,0.879,0.449,-0.508,0.171,-0.366,2.81,4.38,5.35,3.06,4.85,3.12,3.55,-0.573,-0.258,0.847,0.419,-0.541,1.35,0.211,1.5
CCGACTGGTGCAAAGGTTACCATACTCAGTACGA,0.595,1.59,0.244,1.89,-0.483,3.86,6.69,6.67,4.73,6.75,0.299,2.67,0.0281,-0.547,1.18,2.07,-0.109,2.87,0.34,1.96
ACTAATAGTTGACTTAGGGCAACCGATACGACGC,0.35,0.168,0.0838,-0.131,0.352,-0.132,0.962,0.054,0.137,0.153,0.0501,0.335,0.861,0.863,0.622,0.0101,0.295,0.399,0.56,1.01
GCTAGCAGGCCATTAGGGTCACTCAATGACGGGC,1.78,1.35,-0.158,1.47,-0.982,2.54,1.2,1.3,-0.267,0.446,1.02,1.61,-0.521,-1.36,0.4,2.86,1.38,2.85,-0.0554,2.42
CCGACTGGGGCAGAAAGGTTACAATACCATCCGG,0.452,0.428,-0.0734,1.17,-0.707,2.02,1.77,2.68,0.821,2.01,1.65,1.7,-0.655,-0.38,0.958,1.14,-0.0674,1.67,0.24,1.73
ATCTCTAGGTAAAGATAGTTCAGTGAATGCAAAT,0.206,4.16,0.484,0.65,0.725,0.625,0.646,0.562,1.03,0.949,2.16,1.66,1.03,1.61,0.566,0.795,0.763,0.643,0.47,0.654
TTACCAAGGTGAAAGGTCGTTGACGCACGCCTTG,4.03,3.4,0.245,2.91,-0.135,5.49,8.84,8.07,6.9,8.64,2.81,4.77,0.591,0.0484,2.15,4.13,0.552,5.9,-0.179,3.21
ATCGAAAGGTCGATGGTGAGTATACCCACCCGAA,3.01,2.38,-0.15,1.83,0.391,3.29,1.48,1.85,0.714,1.02,-0.671,0.8,0.684,0.102,1.04,1.51,-0.361,2.18,0.322,3.03
GCAGACAGGTGAAACGCAGGGAACTCAGGGTGGC,-0.391,-0.181,-0.294,-0.514,-1.21,0.613,0.488,-0.246,-0.526,-0.424,0.902,0.213,0.0548,-0.787,0.0817,-0.255,-0.624,0.127,-0.901,0.545
ACTGACAGGTGATGAAGGTAACTCAGGCTATCAT,-0.15,-0.398,-0.445,-0.455,-0.408,-0.0489,0.472,0.0848,0.0417,0.219,0.252,0.675,0.404,-0.0306,-0.378,-0.393,-0.233,-0.039,0.284,0.224
AGAATGAGGTTATACGTAGATCAGGCAAGAAAGT,1.83,1.82,-0.142,1.29,-0.0449,3.31,1.97,2.21,0.758,1.71,3.76,2.33,1.04,0.362,0.366,1.01,0.159,1.51,0.831,1.29
CAAACTAGGTCAAGAGGTCAAGGTCCGCTTCCCG,6.64,6.02,4.56,4.63,1.32,6.41,9.76,8.19,6.69,8.28,8.52,8.45,0.83,-0.359,5.33,5.88,1.72,7.29,2.29,5.54
AATACAGGGGCATCGTAGGCCAGAGTACGCACAG,0.565,0.874,0.0851,1.04,0.436,1.06,1.13,0.622,0.174,0.275,0.577,1.26,0.192,0.567,-0.0954,0.276,0.165,0.505,-0.245,1.48
CCGACTGGGGCAGAAATGTTACCATACCATCCGG,-0.183,-0.371,-0.171,-0.528,-0.781,-0.385,0.729,-0.0813,-0.351,-0.433,1.57,0.993,-0.699,-1.22,-0.25,-0.347,-0.252,-0.499,-0.698,0.0353
CCTGCTAGGTCAATGGACAGCTAAAGCAGCTCGC,2.71,2.11,-0.488,1.29,-0.325,2.73,1.63,2.17,0.0027,1.05,3.92,3.11,-0.347,-0.89,0.928,0.497,-0.327,1.2,-0.377,3.75
AGAACGAGGGCACGCAGAGTTGATAGCAGAGTAG,1.14,0.811,-0.396,0.439,-0.647,2.54,2.51,2.28,0.386,1.35,4.1,4.09,0.653,0.16,0.313,1.55,0.0867,1.22,-0.379,2.92
